Data on 34 compounds can be found in ChEMBL document CHEMBL4513216, “Probing the Open Global Health Chemical Diversity Library for Multistage-Active Starting Points for Next-Generation Antimalarials” (ACS Infect Dis, 2020).

Hit rate of the full screen: of about 69,000 compounds, about 8,600 (12%) showed an effect of 50% or more. The full list was thinned out, with strong results kept by preference.

In this test the test system is Plasmodium berghei. Put plainly: Screen against P. berghei liver stage (PbLuc), transformed with Luciferase, at 10uM. The test is classed as functional, HepG2. The note with it: tested at 10 uM.
Regarding `CCn1nc2c(cc1=O)CN(Cc1nc(C)c(C)o1)CC2`, the INHIBITION was found to be -29.7%.

Turning to `Cc1ncc(CNCCO)c2cc(C(=O)c3ccc(Br)cc3)oc12`, the INHIBITION amounted to 59.2%.

As for `Cn1cc(C2CCCN2Cc2cscn2)cn1` (centres undefined), the INHIBITION came to 42%.

For `COc1cc(CN(C)[C@@H]2COC[C@H]2c2ccc(F)cc2)cc(OC)c1`, the INHIBITION is recorded as 10.635%.

Take `COc1ccc(CNC(=O)NC(C)(CO)C2CC2)c(C(F)(F)F)c1` (centres undefined): the INHIBITION is 17.8%.

For the compound `O=C1[C@@H]2CCN(Cc3ccoc3)C[C@@H]2OCCN1Cc1cccc(F)c1`, the INHIBITION came to 70.7%.

As for `N#Cc1ccc(N2CCCN(c3nccs3)CC2)nc1`, the INHIBITION is -28.2%.

In the case of `CN(c1ncc(S(N)(=O)=O)s1)C1CCc2ccccc2C1` (centres undefined), the INHIBITION is on record as 65.6%.

With `NCC(c1ccccc1)N1CCc2sccc2C1` (centres undefined), the INHIBITION stood at -41.8%.

Consider `CCCC(=O)NCC(Cc1cccc(F)c1)N1CCCC1=O` (centres undefined), for which the INHIBITION worked out at 8.31%.

Regarding `CN(C)c1nc2c(c(=O)[nH]1)CCN(C(=O)C1CCCO1)C2` (centres undefined), the INHIBITION is listed as 6.26%.

`CS(=O)(=O)N1CCC(NC(=O)COc2ccc3ccccc3c2)CC1`: the INHIBITION is 33.3%.

With `CC1c2ncc(CNC(=O)C3CC3)n2CCN1Cc1ccsc1` (centres undefined), the INHIBITION is reported as -10.3%.

With `CC1=NN(c2ccc(C(=O)OCCNC(=O)c3ccncc3)cc2)CC1`, the INHIBITION was -17.8%.

As to `Fc1ccccc1CN1C[C@@H]2CN(Cc3cccnc3)CCO[C@@H]2C1`, the INHIBITION stood at 27.5%.

Turning to `Cc1c(C(=O)NS(=O)(=O)c2ccsc2)cnn1CC(C)C`, the INHIBITION worked out at 53.8%.

Consider `CO[C@H]1CCN(C(=O)c2cc(C)on2)C[C@@H]1Cc1ccccc1`, for which the INHIBITION came out at 2.58%.

For the compound `CC(=O)NC[C@]1(O)CCN(C(=O)c2ccc3c(c2)CCC3)C[C@H]1O`, the INHIBITION turned out to be 14.5%.

Take `CCC(CC)NC(=O)Cn1cc(-c2ccccc2)cn1`: the INHIBITION amounted to 48.4%.

Regarding `Cc1ccc(-c2cn[nH]c2C2CCCN(c3cc(N)ncn3)C2)cc1` (centres undefined), the INHIBITION was 75.4%.

As to `CCc1ccc(C(=O)N2CCN(CCO)CC2)o1`, the INHIBITION worked out at -13.5%.

For `CC(Cn1cccn1)NC(=O)NCCc1cnn(C)c1` (centres undefined), the INHIBITION is 49.6%.

As for `O=C(c1ccco1)N1C[C@@H]2CCN(c3cccnc3)C[C@@H]2C1`, the INHIBITION is 90.5%.

Consider `Cc1cc(C)cc(N(CCC#N)C(=O)CN2CCCC2c2cccs2)c1` (centres undefined), for which the INHIBITION is listed as 6.54%.

For the compound `NCC1CCC(C(NC(=O)CC2CCCC2)c2ccccn2)CC1` (centres undefined), the INHIBITION turned out to be 1.11%.

For `Cn1nc2c(cc1=O)CN(Cc1nc(-c3ccoc3)no1)CC2`, the INHIBITION was -7.16%.

Regarding `Cc1nn(C(C)C)c(C)c1NC(=O)c1ccncc1`, the INHIBITION is listed as 26.8%.

Consider `Cc1ccc(-c2noc(Cn3nc(C(N)=O)ccc3=O)n2)cc1`, for which the INHIBITION is 28.2%.

As to `O=C(CN1CCc2c(ncn2C2CC2)C1)NC1CCOCC1`, the INHIBITION is recorded as 5.7%.

For `CC(C)(CNC(=O)CCCOc1cccc(F)c1)C(N)=O`, the INHIBITION was determined as 30.65%.

Take `CCc1noc(CN(CC)C(=O)C2CC(=O)N(Cc3ccncc3)C2)n1` (centres undefined): the INHIBITION was 53.2%.

`CCCc1nc(CN2CCCN(Cc3nccn3C)CC2)no1`: the INHIBITION is 25.6%.

On to `Cc1cnn(C2CN(Cc3nc(C(C)(C)C)no3)C2)c1`, for which the INHIBITION worked out at 29.4%.

Regarding `Cc1nn(C)c(C)c1C(=O)NCc1cccnc1OC1CCCC1`, the INHIBITION was 37.6%.
